Screening results (PubChem)
Only some compounds are listed: those with a hit (about 17% of all), similar ones and a draw of the others.
TGFb inhibitor: qHTS for Inhibitors of TGF-b | Potency, µM (highest dose often 46.1 µM), inactives show top-dose activity, negative = inhibition, actives largely listed as inhibitors | AID 588855, 2011 | HepG2 CAGA-GFP TGF-b/SMAD3 reporter, GFP fluorescence, 18 h; TGF-beta stimulated, 500 pg/mL final | 1.2% of 410,000 active; note: % is set by controls: 0 for no effect and ±100 for the full control effect; nearly all actives have a fitted effect of over 65% in size
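Cell-based qHTS in HEPG2 carrying a CAGA-GFP Smad reporter; compounds added before 500 pg/mL final TGF-beta, 18 h incubation at 37 degrees C, GFP fluorescence quantified per cell by imaging cytometry.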
ATXN2 expr inh: Primary qHTS for Inhibitors of ATXN expression | HEK-293 ATXN2-luciferase reporter, luminescence, 24 h | Potency, µM (series often up to 57 µM), for inactives: at the top dose activity change, negative = inhibition, most hits filed as inhibitors | 0.72% of 360,000 active | AID 1745845, 2022; note: % is set by controls: 0 for no effect and ±100 for the full control effect; nearly all actives have a fitted effect of over 55% in size
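ATXN2-luciferase reporter cells (luciferase flanked by upstream and downstream ATXN2 gene portions) were treated 24 h at 37 °C with compounds at up to 57 uM. SteadyGlo luminescence gave expression; GF-AFC fluorescence gave viability.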
TDP1 cell CPT: qHTS for Inhibitors of human tyrosyl-DNA phosphodiesterase 1 (TDP1): qHTS in cells in presence of CPT. chicken DT40 Tdp1-/-;hTDP1 cells + 20 nM CPT, ATP luminescence, 48 h. Potency, µM (highest dose often 46.2 µM), for inactives: top-dose activity change, negative = growth inhibition, actives largely listed as inhibitors. 12% of 420,000 active. AID 686979, 2013; note: % is set by controls: 0 for no effect and ±100 for the full control effect; nearly all actives have a fitted effect of over 55% in size
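Chicken DT40 Tdp1-/- cells complemented with human TDP1, 400 cells/well, exposed to compounds plus 20 nM camptothecin for at least 48 h at 37 C; viability read as ATP content by CellTiter-Glo luminescence.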
DT40 TDP1 no CPT: qHTS for Inhibitors of human tyrosyl-DNA phosphodiesterase 1 (TDP1): qHTS in cells in absence of CPT. DT40 Tdp1-/- hTDP1 cells, no CPT, ATP luminescence, 48 h. Potency, µM (top dose mostly 46.2 µM), for inactives: at the highest dose activity change, negative = growth inhibition, most hits filed as inhibitors. 15% of 420,000 active; note: % is set by controls: 0 for no effect and ±100 for the full control effect; nearly all actives have a fitted effect of over 55% in size
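Seeded 400 DT40-hTDP1 cells/well (vehicle DMSO, no 20 nM CPT); pinned compounds; ≥48 hr at 37 °C; CellTiter-Glo luminescence as viability measure.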
ATXN viability: Viability Counterscreen for Primary qHTS for Inhibitors of ATXN expression. S2 cells (HEK-293 line with an ATXN2-luciferase reporter) viability, CellTiter-Fluor protease fluorescence, 24 h. Potency, µM (top dose mostly 56.7 µM), usual class: cytotoxic. 0.49% of 400,000 active. AID 651635, 2014; note: nearly all actives have a fitted effect of over 40% in size
HepG2 viability: qHTS for Inhibitors of TGF-b: Cytotox Counterscreen; HepG2 CAGA-GFP viability, ATP luminescence, 18 h; Potency, µM (top dose mostly 46.1 µM), inactives show at the highest dose activity change, negative = cytotoxicity, usual class: cytotoxic; 0.76% of 410,000 active; AID 588856, 2011
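HepG2 CAGA-GFP cells (1000/well, DMEM with 1% FBS) received compound, then TGF-beta at 500 pg/mL final, and were incubated 18 hours at 37 degrees C. Viability was read by CellTiter-Glo luminescence. Media-only wells were set as complete cell-killing and DMSO as no toxicity.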
* = called active by the depositor; i = inactive; ? = inconclusive; / = no result shown. Calls come from the whole dose curve; as a rule, active = well fitted curve in the direction sought with a large enough effect; inconclusive = small, poorly fitted or top-dose-only effect, or another doubt; inactive = no such curve, though single readings can be large; an effect the other way counts as inactive or inconclusive. Potency is the fitted concentration of half-maximal effect.

SMILES | TGFb inhibitor | ATXN2 expr inh | TDP1 cell CPT | DT40 TDP1 no CPT | ATXN viability | HepG2 viability
C=CCNc1nnnc2c1sc1nc(N3CCOCC3)c3c(c12)CCCC3 | 7.6% | -15.5% | 17.8% | 13µM* | i | 16.1%
O=C(NCCN1CCC(Cc2ccccc2)CC1)C1CCN(S(=O)(=O)N2CCC3(CC2)OCCO3)CC1 | -10.4% | / | 14.6µM* | 18.4µM* | i | -27.6%
COC(=O)[C@@]12CCCN1[C@H](c1ccc(-c3ccccc3)cc1)[C@@H]1C(=O)N(C)C(=O)[C@@H]12 | -12.8% | -6.1% | 23.1µM* | 18.4µM* | i | -14.7%
Cn1cc(CN2CCC(n3nccc3NC(=O)Cc3ccccc3)CC2)cn1 | 1.2% | -3.0% | -3.8% | 27.1% | i | 13.2%
COCCNC(=O)/C(C#N)=C/c1c(N2CCN(c3ccc(OC)cc3)CC2)nc2c(C)cccn2c1=O | -0.1% | -16.0% | 23.1µM* | 23.1µM* | i | -9.7%
CS(=O)(=O)N(Cc1ccccc1)c1ccc(C(=O)Nc2ccccc2C(=O)O)cc1 | 8.4% | / | -4.4% | -28.7% | i | -14.6%
CCC1(C)CC2(CCCN(CCC(O)(c3ccccc3)c3ccccc3)C2)CCO1 (stereo not given) | -8.4% | -25.3% | ? | 14.6µM* | i | -14.4%
c1ccc(CN(Cc2ccccc2)c2ncnc3c2nnn3Cc2ccccc2)cc1 | 25.1% | -4.6% | 2.0% | -19.0% | i | -2.9%
CCOC(=O)c1c(S(=O)(=O)NCC(=O)Nc2ccccc2OC)c(C)n(C)c1C | -0.1% | / | -5.1% | -3.4% | i | 7.5%
CCN1CCN(c2cc(C)c3cc(NC(=O)/C=C/c4cccc(Cl)c4)ccc3n2)CC1 | 83.8% | -17.5% | 5.17µM* | -6.7% | ? | -34.6%
CCOC(=O)C1(CC)NC(c2ccc(OC)c(OC)c2)C2C(=O)N(c3cccc(C(C)=O)c3)C(=O)C21 (stereo not given) | 2.9% | -18.9% | 10.5% | 1.6% | i | 2.3%
O=c1cc(N2CCOCC2)oc2c(-c3cccc4c3sc3ccccc34)cccc12 | / | -18.0% | / | / | / | /
COc1ccc(C(=O)NC2CC2)cc1OC1CCN(Cc2ccc(F)cc2Cl)CC1 | 0.0% | -22.6% | ? | 18.4µM* | i | -41.0%
O=C1/C(=C\c2cc([N+](=O)[O-])ccc2O)SC(=S)N1Cc1ccc(Cl)cc1 | -5.8% | / | 16.4µM* | 3.66µM* | / | -60.0%
Cc1ccccc1C(=O)Nc1c(C(=O)N(CCN(C)C)Cc2ccco2)oc2ccccc12 | -19.3% | -4.2% | ? | ? | ? | -45.8%
COc1ccc(OC)c(S(=O)(=O)Oc2ccc(N)c3ccccc23)c1 | ? | -26.9% | ? | 23.1µM* | ? | -61.5%
CC(C)OCCCN1C(=O)c2[nH]nc(-c3ccccc3O)c2C1c1ccc(OCc2ccccc2)cc1 (stereo not given) | ? | / | 14.6µM* | 11.6µM* | / | -95.0%
Cc1ccc(N2NC(C)(c3cccs3)NC2=S)cc1 (stereo not given) | -1.2% | 44.7% | ? | ? | i | 0.4%
O=C(NCCc1ccccn1)c1c(-c2ccsc2)sc2ccccc12 | -24.6% | -1.2% | ? | ? | i | -4.6%
CC(=O)c1cccc(OCc2cc(C(=O)N3CC4C[C@@H]5CC3C[C@H](C4)C5)no2)c1 | ? | / | 2.59µM* | 1.46µM* | ? | -35.5%
Cc1ccc(SC[C@H](c2ccccc2)N2CCN(CCc3ccccc3)CCC2=O)cc1 | ? | 23.8% | ? | 20.6µM* | i | -18.6%
COCCOCC(OC)OC | / | 4.9% | / | / | i | /
Cc1ccc(CNC(=O)CN(C)C2=NS(=O)(=O)c3ccccc32)cc1 | -20.7% | -20.4% | 13µM* | 9.2µM* | i | 5.0%
O=C([C@@H]1CC=C[C@@H]2CCN(C3CC3)C(=O)[C@@H]21)N1CCN(c2ccccc2)CC1 | 12.1% | 9.1% | -9.0% | 4.1% | i | 2.1%
CC(=O)N1CCc2cc(S(=O)(=O)CCC(=O)N(C)Cc3ccco3)ccc21 | 3.4% | -0.4% | -3.8% | 1.6% | i | 1.6%
SMILES | TGFb inhibitor | ATXN2 expr inh | TDP1 cell CPT | DT40 TDP1 no CPT | ATXN viability | HepG2 viability
C=CCNC(=O)c1ccc(-c2nc3ccccc3nc2-c2ccccc2)cc1 | -11.0% | -12.6% | ? | ? | i | 4.9%
O=C(NC(=S)Nc1nc(-c2cccc([N+](=O)[O-])c2)cs1)c1cc(Cl)ccc1Cl | 11.0% | -26.2% | -82.7% | 16.4µM* | i | 6.5%
CN(Cc1ccccc1)C(=O)c1c[nH]c2ccc(S(=O)(=O)Nc3ccccc3F)cc2c1=O | -2.2% | 7.0% | -3.0% | ? | i | -3.9%
Cc1cc(N/N=C/c2ccc(Cl)cc2)nc(NCc2ccccc2)n1 | ? | 0.0% | 20.6µM* | 8.2µM* | ? | -60.4%
Cc1ccccc1NC(=O)c1ccccc1O | ? | 3.6% | -19.8% | ? | i | -1.2%
Cc1ccsc1C(=O)N1CCN(c2ncccn2)CC1 | 10.8% | 6.7% | 3.0% | 7.5% | i | 5.8%
O=C(NCC1CCCO1)c1ccc2c(c1)N(Cc1ccc(Cl)cc1)CCS2 (stereo not given) | -17.5% | / | ? | 23.1µM* | i | -31.9%
CCOc1ccccc1NS(=O)(=O)c1ccc2c(c1)CC(C)N2C(=O)C1CC1 (stereo not given) | ? | -16.5% | ? | 14.6µM* | i | -26.3%
CS(=O)(=O)N(CC(=O)N1CCOCC1)c1cc(Cl)ccc1Cl | -5.7% | -20.4% | -4.5% | 3.6% | i | -0.7%
c1ccc(C2OC3c4cccc5cccc(c45)C3N2c2ccccc2)cc1 (stereo not given) | ? | -25.1% | -6.1% | -12.3% | i | -26.4%
CC(=O)OCC1OC(n2ccc3ccccc32)C(OC(C)=O)C(OC(C)=O)C1OC(C)=O (stereo not given) | ? | -25.2% | ? | ? | i | 0.3%
COCCn1c(=O)[nH]c2cc(C(=O)N3CCN(c4ccc(Cl)cc4)CC3)ccc2c1=O | 5.1% | -28.4% | 5.8µM* | 6.51µM* | ? | -15.2%
